Shown are actives, neighbours in structure and some others; about 8.5% of the full set was active somewhere.
JMJD2E inh: JMJD2E (human) inhibition; Potency, µM (titrated, usually from 57.1 µM), hits mostly inhibitors; AID 2147; JMJD2E catalytic domain, FDH-coupled NADH fluorescence (FDH is formaldehyde dehydrogenase); hit rate 1.6% among 230,000; active means well fitted inhibition curve with a large enough effect, not every such curve was filed as active; inconclusive means small, poorly fitted or top-dose-only effect, or another doubt; inactive means no such curve, though single readings can be large or run the other way; further: nearly all actives have a fitted effect of over 50% in size
Sfp PPTase inh: blocks B. subtilis Sfp PPTase activity; Biochemical Sfp PPTase activity, qHTS; AID 1490; Potency, µM, usual class: inhibitors; Q9F4F7; hit rate 3.5% among 310,000;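 further: the enzyme is Sfp with the accession as filed and its product quenches rhodamine fluorescence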
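Step 1, compound plus 15 nM Sfp-PPTase, 15 min, room temperature. Step 2, add rhodamine-CoA (5 uM) and BHQ-2-YbbR (12.5 uM). Step 3, read 525/598 nm fluorescence at 0 and 30 min.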
Coupling enz: inhibits coupling enzyme system, counter-screen for aldolase hits | activity change, negative = inhibition, % at 58.2 µM, hits read low | AID 2472 | coupling enzyme system counterscreen, AmpLite Red fluorescence | hit rate 0.67% among 290,000; in the data active means activity change below about -30%
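Coupling enzymes only (glyceraldehyde-3-phosphate) + compound, at 57.5 uM final, 10 min RT; add substrate/coupling/AmpLite Red mix, 20 min RT; fluorescence ex 525/em 598 nm. Actives flag coupling-system interference.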
NPSR antag: neuropeptide S receptor (human) antagonism, cAMP | Q6W5P4 | hit rate 1% among 220,000 | CHO-NPSR cells, cAMP TR-FRET, antagonist mode | Potency, µM (doses to about 38.3 µM), most hits filed as inhibitors; further: nearly all actives have a fitted effect of over 50% in size
RGS12 GoLoco inh: blocks human Gai1 binding to RGS12 GoLoco peptide, red readout; Potency, µM (titrated, usually from 61.6 µM), most hits filed as inhibitors; Gai1:RGS12 GoLoco peptide FP, rhodamine, 10 min; AID 880; hit rate 0.44% among 230,000; P63096; active means well fitted inhibition curve with a large enough effect, not every such curve was filed as active; inactive means no such curve, though single readings can be large or run the other way; further: nearly all actives have a fitted effect of over 30% in size
ALDH1A1 inh: blocks purified human ALDH1A1 activity. Potency, µM (doses to about 75.3 µM), usual class: inhibitors. Purified ALDH1A1, NADH fluorescence, propionaldehyde substrate. P00352. hit rate 7.3% among 220,000. AID 1030; active means well fitted inhibition curve with a large enough effect, not every such curve was filed as active; inconclusive means small, poorly fitted or top-dose-only effect, or another doubt; inactive means no such curve, though single readings can be large or run the other way
Target sequence (P00352 whole entry, looked up): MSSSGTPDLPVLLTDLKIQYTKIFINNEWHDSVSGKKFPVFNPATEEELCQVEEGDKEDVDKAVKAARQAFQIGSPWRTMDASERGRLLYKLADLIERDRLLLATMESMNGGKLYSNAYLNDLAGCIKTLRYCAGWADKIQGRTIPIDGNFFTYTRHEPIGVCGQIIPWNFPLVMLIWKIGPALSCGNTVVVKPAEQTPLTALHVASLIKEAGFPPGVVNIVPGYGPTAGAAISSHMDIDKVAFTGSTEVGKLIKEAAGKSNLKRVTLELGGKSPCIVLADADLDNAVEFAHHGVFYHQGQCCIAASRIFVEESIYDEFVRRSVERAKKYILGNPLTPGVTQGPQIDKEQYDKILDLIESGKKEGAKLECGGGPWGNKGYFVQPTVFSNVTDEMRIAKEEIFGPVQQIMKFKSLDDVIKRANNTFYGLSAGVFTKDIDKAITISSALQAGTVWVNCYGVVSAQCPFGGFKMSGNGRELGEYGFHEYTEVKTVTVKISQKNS
Each line names hits and unclear results; the compound was inactive in the other large screens. Unless noted, the call rests on the fitted dose curve; in most records, active means well fitted curve in the direction sought with a large enough effect; inconclusive means small, poorly fitted or top-dose-only effect, or another doubt; inactive means no such curve, though single readings can be large; an effect the other way counts as inactive or inconclusive.

CC(=O)Nc1ccc(N2C(=O)CSC2c2ccccc2)cc1 (configuration not stated)	none (no result: JMJD2E inh, NPSR antag, RGS12 GoLoco inh, ALDH1A1 inh)
O=C(CSc1nc2ccccc2c(=O)n1-c1ccc(F)cc1)Nc1ccc(N2CCOCC2)cc1	none
CC1=C([N+](=O)[O-])C(c2ccccc2)NC(=O)N1 (configuration not stated)	none (no result: JMJD2E inh, NPSR antag, RGS12 GoLoco inh, ALDH1A1 inh)
O=S(=O)(c1cc(Cl)c(Cl)cc1Cl)N1CCN2CCCC2C1 (configuration not stated)	none (no result: JMJD2E inh, NPSR antag, RGS12 GoLoco inh, ALDH1A1 inh)
C=CCn1c(SCC(=O)Nc2cccc3ccccc23)nnc1-c1cnccn1	none
COc1ccc(CN2CCNC(=O)C2CC(=O)N2CCCCO2)c(OC)c1 (configuration not stated)	none
Cc1cc(C)n(-c2nnc(C)n2/N=C/c2ccccc2OCc2ccccc2Cl)n1	NPSR antag inconclusive
CC(C)c1ccc(NC2CCCN(C(=O)CCc3cn[nH]c3)C2)cc1 (configuration not stated)	none (no result: JMJD2E inh, Coupling enz, NPSR antag, RGS12 GoLoco inh, ALDH1A1 inh)
O=C1CC(N2CCC(c3nc4ccccc4o3)CC2)C(=O)N1Cc1cccs1 (configuration not stated)	ALDH1A1 inh inconclusive
O=C(/C=C/c1ccc(Cl)cc1)NC(=S)Nc1ccc(N2CCOCC2)c(Cl)c1	Sfp PPTase inh inconclusive, ALDH1A1 inh 14µM (no result: RGS12 GoLoco inh)
CCOC(=O)c1c(-c2ccccc2)csc1NC(=O)/C(C#N)=C/c1ccc(O)c(OC)c1	Sfp PPTase inh inconclusive, ALDH1A1 inh inconclusive
Cc1ccc2nc(N(CCCN(C)C)C(=O)COc3ccc(Cl)cc3)sc2c1	Sfp PPTase inh 89µM
O=Cc1ccc(N2CCCCC2)cc1	JMJD2E inh inconclusive, ALDH1A1 inh 1.6µM
COc1cccc(NC(=S)/C(=C(\[O-])c2ccc(C)c([N+](=O)[O-])c2)[n+]2ccccc2)c1	Sfp PPTase inh 56.2µM, ALDH1A1 inh inconclusive
COc1cc(/C=N/NC(=S)N/N=C/c2cc(OC)c(OC)c(OC)c2)cc(OC)c1OC	none
CCC(=O)Nc1ccc(S(=O)(=O)N2CCOCC2)cc1	none
O=C(NCCCN1CCCC1=O)c1ccc2c(=O)n(Cc3ccco3)c(=S)[nH]c2c1	Sfp PPTase inh 35µM, ALDH1A1 inh 13µM
O=C(NCc1cccnc1)c1ccccc1-c1nc(-c2ccccc2)no1	ALDH1A1 inh 20µM
O=[N+]([O-])c1ccc2c(c1)Cc1cc(N=Cc3ccc4c(c3)OCO4)ccc1-2	none (no result: JMJD2E inh, Sfp PPTase inh, Coupling enz, NPSR antag)
NCCCCCCCCCCNCCCN	none (no result: JMJD2E inh, NPSR antag, RGS12 GoLoco inh, ALDH1A1 inh)
CCCCCOC(=O)c1[nH]c2c(c1C)C(=O)CC(c1ccco1)C2 (configuration not stated)	Sfp PPTase inh inconclusive, ALDH1A1 inh 28µM
COc1ccc(-c2csc(N)n2)cc1F	ALDH1A1 inh 11.2µM
Cc1nc(N2CCN(C(=O)COc3ccccc3)CC2)c2c(C)c(C)sc2n1	ALDH1A1 inh 11µM
CCN(CC)c1ccc(C=C2C(=O)OC3(CCCCC3)OC2=O)cc1	ALDH1A1 inh 0.18µM
N#Cc1c(-c2c(Cl)cccc2Cl)noc1/C=C/Nc1ccc(C(=O)O)cc1	JMJD2E inh inconclusive, ALDH1A1 inh 3.55µM
Cc1ccc2nc(N3C(=O)C(O)=C(C(=O)c4ccco4)C3c3cccs3)sc2c1 (configuration not stated)	JMJD2E inh inconclusive, Sfp PPTase inh inconclusive, NPSR antag 7.94µM, ALDH1A1 inh inconclusive
O=C(NC(=S)Nc1cccc2cnccc12)c1ccccc1	Sfp PPTase inh 44.7µM
CN1CCN(C(c2ccc(C(F)(F)F)cc2)c2ccc3cccnc3c2O)CC1 (configuration not stated)	none (no result: JMJD2E inh, NPSR antag, RGS12 GoLoco inh, ALDH1A1 inh)
CCC(=O)O[C@]1(C(=O)CCl)[C@@H](C)CC2C3C[C@H](F)C4=CC(=O)C=CC4(C)[C@@]3(F)C(O)CC21C (some centres not stated)	none (no result: JMJD2E inh, Coupling enz, NPSR antag, RGS12 GoLoco inh, ALDH1A1 inh)
COC(=O)CCCC1=CC2=C(c3ccccc3)C(=O)C(C)(OC(=O)C3CCCC3)C(=O)C2=CO1 (configuration not stated)	none (no result: NPSR antag)
COc1ccc(-c2cc(-c3ccccc3)c(C#N)c(=S)[nH]2)cc1	Sfp PPTase inh inconclusive, NPSR antag 13µM, ALDH1A1 inh inconclusive
NNc1nc(-c2ccccc2)c2ccccc2n1	none
Cc1ccc(-n2c(-c3cnccn3)n[nH]c2=S)cc1	Sfp PPTase inh 56.2µM
CSc1ncc(CN2CCCC(C(=O)Nc3ccc(-c4ccco4)cc3)C2)cn1 (configuration not stated)	Sfp PPTase inh 14µM (no result: JMJD2E inh, NPSR antag, RGS12 GoLoco inh, ALDH1A1 inh)
COc1ccccc1CN1CCCC(CN(CCN(C)C)C(=O)c2ccc(C)cc2)C1 (configuration not stated)	none (no result: JMJD2E inh, NPSR antag, RGS12 GoLoco inh, ALDH1A1 inh)
O=C(Cc1cccs1)NC1C(=O)N2C(C(=O)[O-])=C(C[n+]3ccccc3)CSC12 (configuration not stated)	JMJD2E inh inconclusive, Sfp PPTase inh inconclusive, ALDH1A1 inh 28µM (no result: NPSR antag)
COc1cccc(CN2CCNC(=O)C2CC(=O)N2CCCCO2)c1OC (configuration not stated)	Coupling enz -45
CCCNC(=S)NCCN1CCCCC1	JMJD2E inh inconclusive, Sfp PPTase inh inconclusive, ALDH1A1 inh 35µM
CCCn1nc(C(=O)NNC(=O)CCCOc2ccc(C)cc2)c2ccccc2c1=O	none (no result: JMJD2E inh, Coupling enz, NPSR antag, RGS12 GoLoco inh, ALDH1A1 inh)
CCCn1c(=S)[nH]c2cc(C(=O)N3CCN(C4CCCCC4)CC3)ccc2c1=O	none (no result: JMJD2E inh, NPSR antag, RGS12 GoLoco inh, ALDH1A1 inh)
Cc1cccc(N2C(S)=C(C#N)C(=O)NC23CCCCC3)c1	Sfp PPTase inh 79.4µM
COc1ccccc1S(=O)(=O)CC(O)COc1ccc(C#N)cc1 (configuration not stated)	none
Cc1ccc(C(=C2C3C=CC2C2C(=O)NC(=O)C32)c2ccc(C)cc2)cc1 (configuration not stated)	NPSR antag inconclusive, ALDH1A1 inh 0.891µM
COc1ccc(N2C(=O)C3CCCN3C2c2ccccc2Cl)cc1 (configuration not stated)	JMJD2E inh inconclusive, ALDH1A1 inh 10µM
CCCCOC(=O)n1c(=S)oc2cc(Cl)ccc21	Sfp PPTase inh 56.2µM, ALDH1A1 inh inconclusive
O=C(Cc1ccc(Cl)cc1)NNC(=O)c1ccco1	none (no result: JMJD2E inh, Coupling enz, NPSR antag, RGS12 GoLoco inh, ALDH1A1 inh)
CS(=O)(=O)c1ccc(C(=O)OCC(=O)NC(=O)C2CCCCC2)cc1[N+](=O)[O-]	Sfp PPTase inh 25.1µM
O=C(c1ccc(Cl)cc1)c1c[nH]c(C(=O)C(Cl)(Cl)Cl)c1	ALDH1A1 inh 8.91µM
Cc1cc(C)c2c3c(oc2n1)C(=O)N(c1cccc(Cl)c1)CC(=O)N3	none (no result: ALDH1A1 inh)
Cc1ccc(-c2ccccc2)n1-c1ccc(C(=O)O)cc1	Sfp PPTase inh 70.8µM, ALDH1A1 inh 25.1µM
O=C(OCCCN1CCOCC1)c1ccc(O)c(O)c1	JMJD2E inh 16µM, Sfp PPTase inh inconclusive (no result: ALDH1A1 inh)
CC(C)OC(=O)CSc1nc(Cc2ccccc2)nc2ccccc12	ALDH1A1 inh inconclusive
NC(N)=NCCC[C@H](N)C(=O)N1CCC[C@H]1C(=O)N1CCC[C@H]1C(=O)NCC(=O)N[C@@H](Cc1ccccc1)C(=O)N[C@@H](CO)C(=O)N1CCC[C@H]1C(=O)N[C@@H](Cc1ccccc1)C(=O)O	none (no result: JMJD2E inh, NPSR antag, RGS12 GoLoco inh, ALDH1A1 inh)
CCOC(=O)C1CCCN(C2CC(=O)N(c3ccccc3)C2=O)C1 (configuration not stated)	ALDH1A1 inh inconclusive
CCCCSCc1[nH]c(=O)[nH]c1C(=O)CCCCC(=O)OCC	none
Cc1nnc(NC(=O)CSc2cn(CCNC(=O)c3ccccc3)c3ccccc23)s1	ALDH1A1 inh 1.6µM
Cc1nc(N2CCOCC2)c2nc(-c3ccccc3)n(CCN3CCOCC3)c2n1	JMJD2E inh inconclusive, ALDH1A1 inh inconclusive (no result: NPSR antag)
Cc1ccc(CNC(=O)c2ccc3c(=O)n(CCCN4CCCC4=O)c(=S)[nH]c3c2)cc1	ALDH1A1 inh inconclusive

Screens from PubChem BioAssay.
